High-throughput results from PubChem BioAssay.
TGFb SMAD3 inh = qHTS for Inhibitors of TGF-b; HepG2 CAGA-GFP TGF-b/SMAD3 reporter, GFP fluorescence, 18 h; TGF-beta stimulated, 500 pg/mL final; Potency, µM (highest dose often 46.1 µM), inactives show top-dose activity, negative = inhibition, actives largely listed as inhibitors; 410,000 compounds, 1.2% hits; AID 588855, 2011; further: potency means the concentration at half of the fitted maximal effect; on the % scale 0 is the no-effect control and ±100 the full control effect; nearly all actives have a fitted effect of over 65% in size
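Inhibition was scored as loss of TGF-beta-induced (500 pg/mL final, 18 hours, 37 degrees C) GFP in HEPG2 cells carrying a CAGA-GFP reporter, in DMEM with 1% FBS. Well GFP was summed per cell; Activity was normalised to unstimulated and stimulated DMSO wells, then concentration-response fitting.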
HepG2 tox = qHTS for Inhibitors of TGF-b: Cytotox Counterscreen; HepG2 CAGA-GFP viability, ATP luminescence, 18 h; Potency, µM (highest dose often 46.1 µM), inactives show at the highest dose activity change, negative = cytotoxicity, hits mostly cytotoxic; 410,000 compounds, 0.76% hits; further: potency means the concentration at half of the fitted maximal effect
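HepG2 CAGA-GFP cells (1000/well, DMEM with 1% FBS) received compound, then TGF-beta at 500 pg/mL final, and were incubated 18 hours at 37 degrees C. Viability was read by CellTiter-Glo luminescence. Media-only wells were set as complete cell-killing and DMSO as no toxicity.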
TDP1 cell CPT = qHTS for Inhibitors of human tyrosyl-DNA phosphodiesterase 1 (TDP1): qHTS in cells in presence of CPT; Potency, µM (top dose mostly 46.2 µM), for the others: at the highest dose activity change, negative = growth inhibition, actives largely listed as inhibitors; 420,000 compounds, 12% hits; chicken DT40 Tdp1-/-;hTDP1 cells + 20 nM CPT, ATP luminescence, 48 h; AID 686979, 2013; further: potency means the concentration at half of the fitted maximal effect; on the % scale 0 is the no-effect control and ±100 the full control effect; nearly all actives have a fitted effect of over 55% in size
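Chicken DT40 Tdp1-/- cells complemented with human TDP1, 400 cells/well, exposed to compounds plus 20 nM camptothecin for at least 48 h at 37 C; viability read as ATP content by CellTiter-Glo luminescence.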
TDP1 block = qHTS Assay for Inhibitors of Tyrosyl-DNA Phosphodiesterase (TDP1); Tyrosyl-DNA phosphodiesterase 1 (Homo sapiens), Q9NUW8; 350,000 compounds, 0.28% hits; recombinant TDP1, AlphaScreen DNA substrate cleavage; AID 485290, 2010; Potency, µM (titrated, usually from 130 µM), for inactives: at the top dose activity change, negative = inhibition, actives largely listed as inhibitors; further: potency means the concentration at half of the fitted maximal effect; on the % scale 0 is the no-effect control and ±100 the full control effect; nearly all actives have a fitted effect of over 40% in size
Target sequence (Q9NUW8 whole entry, looked up): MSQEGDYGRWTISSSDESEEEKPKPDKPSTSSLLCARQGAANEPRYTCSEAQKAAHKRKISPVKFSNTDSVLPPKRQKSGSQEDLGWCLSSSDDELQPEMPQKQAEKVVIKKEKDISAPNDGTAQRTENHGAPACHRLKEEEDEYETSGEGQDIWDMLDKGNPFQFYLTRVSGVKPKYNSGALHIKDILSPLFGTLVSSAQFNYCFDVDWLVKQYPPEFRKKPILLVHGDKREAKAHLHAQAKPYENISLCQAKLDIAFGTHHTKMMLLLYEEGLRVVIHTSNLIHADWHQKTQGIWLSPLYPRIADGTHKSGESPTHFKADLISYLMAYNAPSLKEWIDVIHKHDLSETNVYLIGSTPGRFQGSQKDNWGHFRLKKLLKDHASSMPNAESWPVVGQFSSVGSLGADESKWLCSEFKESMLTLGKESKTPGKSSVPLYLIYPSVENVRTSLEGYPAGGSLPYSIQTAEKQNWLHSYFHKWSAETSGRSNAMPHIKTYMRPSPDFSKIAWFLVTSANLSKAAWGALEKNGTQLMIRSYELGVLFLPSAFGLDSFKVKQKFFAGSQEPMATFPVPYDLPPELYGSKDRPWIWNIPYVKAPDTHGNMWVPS
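Compounds were preincubated with Tdp1 (1 nM final) for 15 min at room temperature before substrate (15 nM final) started a 5 min reaction; beads (10 ug/ml final) were then added for 10 min before AlphaScreen detection.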
IL-1B inflam inh = qHTS for Inhibitors of Inflammasome Signaling: IL-1-beta AlphaLISA Primary Screen; activity change, % at 57.5 µM; 360,000 compounds, 4.7% hits; AID 743279, 2014; THP-1 LPS/ATP IL-1B secretion, AlphaLISA, 16 h; stronger effect = lower value; in the data active means activity change below about -50%; inconclusive means mostly about -30% to -49%; further: on the % scale 0 is the no-effect control and ±100 the full control effect
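THP-1 cells pretreated 1 hr with compounds (up to 57.5 uM final), then stimulated with LPS (250 ng/mL final) plus ATP (1.25 mM final); secreted IL-1B measured by AlphaLISA after 16 hr, decreased signal indicating inhibition.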
DT40 TDP1 no CPT = qHTS for Inhibitors of human tyrosyl-DNA phosphodiesterase 1 (TDP1): qHTS in cells in absence of CPT. DT40 Tdp1-/- hTDP1 cells, no CPT, ATP luminescence, 48 h. Potency, µM (highest dose often 46.2 µM), for inactives: at the top dose activity change, negative = growth inhibition, hits mostly inhibitors. 420,000 compounds, 15% hits. AID 686978, 2013; further: potency means the concentration at half of the fitted maximal effect; on the % scale 0 is the no-effect control and ±100 the full control effect; nearly all actives have a fitted effect of over 55% in size
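Growth of hTDP1-complemented DT40 Tdp1-knockout cells is measured by ATP luminescence after at least 48 hr compound exposure at 37 °C, with DMSO substituting for the 20 nM CPT used in the parallel screen.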
Starred values were filed as active, the others as inactive; ? = inconclusive; · = not tested or not shown; [ ] = remark or other dose. In the library only some 18% were active in any assay of this set; here they are far more common. Unless noted, the call rests on the fitted dose curve; in most records, active means well fitted curve in the direction sought with a large enough effect; inconclusive means small, poorly fitted or top-dose-only effect, or another doubt; inactive means no such curve, though single readings can be large; an effect the other way counts as inactive or inconclusive.

SMILES | TGFb SMAD3 inh | HepG2 tox | TDP1 cell CPT | TDP1 block | IL-1B inflam inh | DT40 TDP1 no CPT
CCOC(=O)C(=CNc1cccnc1Oc1ccc(C)c2c1CCC2)C(=O)OCC | 0% | 24% | 15µM* | -4% | -15 | 21µM*
COc1ccc2c(c1)C(CC(C)=O)N(c1ccc(-c3cnc(OC)nc3)cc1)C(c1ccsc1)=C2 (configuration not stated) | · | · | -15% | · | 13 | ?
Cc1cc(-n2c(C)nc3ccccc3c2=O)ccc1NC(=O)c1cccc([N+](=O)[O-])c1C | 0% | 1% | 13µM* | 8% | · | 6.5µM*
CCCSc1ncc(Cl)c(C(=O)Nc2scc(-c3ccc(C)cc3)c2C(=O)OCC)n1 | · | 5% | 3% | 10% | · | 0%
CCCCOc1ccc(C(C)NC(=O)c2cccc(Nc3nc4ccccc4n4nnnc34)c2)cc1 (configuration not stated) | ? | -19% | 5.2µM* | -5% | · | 5.8µM*
O=C(NCc1ccccn1)Nc1ccccc1F | -3% | 4% | 30% | 1%[56.1 µM] | -10 | 18%
Cc1ccc2oc(-c3ccc(NC(=O)c4cccnc4)cc3)nc2c1 | -8% | 0% | ? | 4% | -9 | 21µM*
CC1(C(=O)Nc2c(F)c(F)c(F)c(F)c2F)CC1(Br)Br (configuration not stated) | ? | -22% | -7% | · | -3 | -29%
Cc1nc(C)c(C(=O)N2CCCC(C(=O)c3ccc(Cl)cc3C)C2)s1 (configuration not stated) | 0% | 9% | 18µM* | 5% | 17 | ?
CCC(=O)N1Cc2cc(C(=O)N(C)C)nc(-c3cccc(-c4cncnc4)c3)c2[C@@H]1CCO | · | · | 0% | · | 11 | -5%
NC(=O)CC(NC(=O)c1ccccc1)c1ccc(N2CCN(c3ccccc3)CC2)c([N+](=O)[O-])c1 (configuration not stated) | -35% | -11% | 21µM* | · | -10 | 13µM*
O=C(CSc1ncn[nH]1)Nc1ccc(OCc2ccccc2)cc1 | 12% | 0% | -4% | -3% | 8 | -2%
CC(=O)N1c2ccc(S(=O)(=O)NCCC(=O)Nc3ccc(C)c(F)c3)cc2CC1C (configuration not stated) | 1% | 2% | ? | 2% | 55 | 21µM*
CC(C)c1ccc(CN(Cc2ccco2)c2cnc(S(C)(=O)=O)nc2C(=O)Nc2ccccc2)cc1 | ? | -17% | 18µM* | 4% | · | 12µM*
CCN(CC)S(=O)(=O)c1ccc(-c2cn3ccccc3n2)cc1 | -11% | -10% | ? | · | -27 | 15µM*
Cn1c(NCC(O)c2ccccc2)nc2c1c(=O)n(Cc1ccc(Cl)c(Cl)c1)c(=O)n2C (configuration not stated) | ? | -95% | 21µM* | · | -67* | 21µM*
CCCCCC[N+](C)(C)CC/C=C1/c2ccccc2Sc2ccc(Cl)cc21 | ? | -113% | 7.3µM* | 5% | -24 | 5.8µM*
COc1ccc(-c2nn(-c3ccccc3)cc2C2NC(=O)NC(C)=C2C(=O)OC(C)C)cc1OC (configuration not stated) | 4% | 2% | -3% | · | · | 2%
CCOC(=O)c1c(NC(=O)c2cc3ccccc3c(=O)o2)sc2c1CCC(C(C)(C)C)C2 (configuration not stated) | -18% | -9% | 9% | -2% | · | 7%
N#Cc1ccccc1OCC(=O)N(C1CCCCC1)C1CCS(=O)(=O)C1 (configuration not stated) | -8% | 3% | -4% | -1% | 5 | -4%
CC(=O)N1CCN(S(=O)(=O)c2cccc(C(=O)NC3CCCC(C)C3C)c2)CC1 (configuration not stated) | 1% | -12% | -26% | · | 14 | ?
COc1cc2nc(N(C)C)c(CNCc3cccc4ccccc34)cc2c(OC)c1OC | · | · | -6%[9.04 µM] | · | · | ?
Cc1cc(C)n(-c2cc(N3CCN(S(=O)(=O)c4ccc5ccccc5c4)CC3)ccc2[N+](=O)[O-])n1 | ? | -3% | ? | 4% | -10 | 9.2µM*
CC1CCCN(C(=O)CSc2nnc(-c3cccnc3)n2C2CCCCC2)C1 (configuration not stated) | ? | 8% | -24% | -2% | -1 | -17%
O=C(O)C1CCN(c2nc(-c3ccccc3)c3cc(Br)ccc3n2)CC1 | 15% | 22% | -8% | · | 27 | ?
SMILES | TGFb SMAD3 inh | HepG2 tox | TDP1 cell CPT | TDP1 block | IL-1B inflam inh | DT40 TDP1 no CPT
O=C(Nc1ccccc1F)Nc1cccc2ccc(O)cc12 | ? | -17% | 16µM* | · | -9 | 16µM*
CCn1cc(C(=O)N2CCN(c3cc(Cl)ccc3C)CC2)c(=O)c2cc(S(=O)(=O)N3CCOCC3)ccc21 | ? | -42% | -9% | 0% | · | ?
CCO[C@@H]1OC(C(=O)N2CCOCC2)=C[C@H](C2CCCCC2)[C@H]1CCCO | 22% | 15% | 1% | 3% | 20 | -7%
CCOc1ccc(-c2cc3c(=O)n(CC(=O)NCc4ccccc4)ccn3n2)cc1 | -7% | -22% | ? | -1% | · | -16%
COc1ccccc1OCCN(C#N)c1nc(N(C)C)nc(N(C)C)n1 | 0% | -5% | 21µM* | 0% | -77* | ?
COc1cccc(-c2cc(C(=O)N3CCN(c4ncccn4)CC3)c3ccccc3n2)c1 | -2% | 4% | ? | 7% | ? | 23µM*
COc1cccc(CN2CCN(C(=O)c3cc(-c4ccncc4)nc4ccc(C)cc34)CC2)c1 | -3% | -28% | 23µM* | · | -14 | 16µM*
Cc1c(C(=O)N2CCCC2)c(S(=O)(=O)Nc2ccccc2Cl)c(C)n1C | 5% | 1% | 2% | 3% | 0 | 17%
C[C@@H]1CCCCO[C@@H](CN(C)C(=O)CCCN(C)C)[C@@H](C)CN([C@H](C)CO)C(=O)c2cc(N(C)C)ccc2O1 | 0% | 1% | -5% | · | 0 | 18%
CC1CCCC(C)N1C(=O)COC(=O)CSc1ccc(C(N)=O)cc1[N+](=O)[O-] (configuration not stated) | 6% | -2% | 9% | · | 5 | -15%
CC(C)c1onc(C(=O)NCc2ccccc2)c1[N+](=O)[O-] | ? | -7% | 16µM* | 0% | -9 | 21µM*
